Hits are enriched below; roughly 12% of the tested compounds scored in any of these assays.
USP28 inh: inhibitors of human USP28 deubiquitinase; Ubiquitin carboxyl-terminal hydrolase 28 (Homo sapiens), Q96RU2; purified USP28, Ub-rhodamine cleavage fluorescence, 30 min; inhibition, % at 25 µM; 47,000 tested, 3% active; AID 1645857, 2021
OTUD3 block: inhibitors of human OTUD3 deubiquitinase | purified OTUD3, Ub-rhodamine fluorescence, 2 h | inhibition, % at 25 µM | 47,000 tested, 0.7% active
USP30 inh: inhibitors of human USP30 deubiquitinase. AID 1645860, 2021. Ubiquitin carboxyl-terminal hydrolase 30 (Homo sapiens), Q70CQ3. purified USP30, Ub-rhodamine cleavage fluorescence. 47,000 tested, 5.3% active. inhibition, % at 25 µM
USP17 block: inhibitors of human USP17 deubiquitinase; Ubiquitin carboxyl-terminal hydrolase 17-like protein 5 (Homo sapiens), A8MUK1; purified USP17, Ub-rhodamine cleavage fluorescence, 3 h; inhibition, % at 50 µM; 47,000 tested, 6.5% active; AID 1645855, 2021
Target sequence (A8MUK1 whole entry, looked up): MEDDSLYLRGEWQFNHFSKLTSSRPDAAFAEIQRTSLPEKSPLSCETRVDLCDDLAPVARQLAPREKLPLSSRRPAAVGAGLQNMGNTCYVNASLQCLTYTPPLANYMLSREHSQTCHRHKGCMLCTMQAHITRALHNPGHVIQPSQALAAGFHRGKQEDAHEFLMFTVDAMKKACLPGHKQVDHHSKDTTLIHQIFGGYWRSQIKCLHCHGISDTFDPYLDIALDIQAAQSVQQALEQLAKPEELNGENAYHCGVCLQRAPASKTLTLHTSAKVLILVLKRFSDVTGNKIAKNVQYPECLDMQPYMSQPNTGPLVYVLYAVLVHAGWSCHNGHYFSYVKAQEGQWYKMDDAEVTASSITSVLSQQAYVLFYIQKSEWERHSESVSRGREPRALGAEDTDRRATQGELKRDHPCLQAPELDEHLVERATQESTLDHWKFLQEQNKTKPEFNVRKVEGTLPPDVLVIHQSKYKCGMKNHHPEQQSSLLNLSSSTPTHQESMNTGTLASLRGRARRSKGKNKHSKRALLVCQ
* = called active by the depositor; · = no result shown. Rule as the data show it: active = inhibition above about 30%; inactive = the rest.

SMILES	USP28 inh	OTUD3 block	USP30 inh	USP17 block
CC(C)(C)c1ccc(C(=O)Nc2ccc([C@@H](O)[C@H]3COCC(=O)N3)cc2)cc1	46.5*	-4.9	-24.2	-0.5
O=C(Cn1cccc1-c1nnc(C2CC2)o1)N1CCN(c2ccccc2F)CC1	4.8	9.2	15.1	3.7
CN(Cc1ccccn1)C(=O)c1cc(-c2csc(-c3cnccn3)n2)n2ccccc12	-3.4	-6.5	-5.4	-75.5
Cc1[nH]c(C(=O)Nc2cccc(F)c2)c(C)c1S(=O)(=O)N1CCCC1	8.1	3.9	-60.0	-5.7
COc1ccc(C)cc1NC(=O)c1sc2ncnc(N3CCN(C)CC3)c2c1C	-5.6	8.6	1.2	1.2
CC(C)=CCC[C@@](C)(O)[C@@H]1CC[C@@](C)(O)[C@H]1C	3.4	6.7	32.8*	6.8
O=C(Cn1c(=O)n(CC(=O)NC2CCCC2)c(=O)c2ccccc21)Nc1ccc(F)cc1	42.3*	41.3*	70.5*	67.1*
O=C(c1cscn1)N1CCC2(CN(CC(c3ccccc3)c3ccccc3)C2)C1	-19.7	-3.2	-15.7	-22.0
CCc1ccc2nc(NC(=O)c3c(C)oc4ncn(C)c(=O)c34)sc2c1	·	5.3	·	-22.2
Cc1ccc(NC(=O)Nc2ccc(C)n(CC(=O)Nc3cc(C)ccc3C)c2=O)cc1	30.3*	45.8*	65.5*	53.8*
CCOC(=O)C1CCN(C(=O)CN(c2ccccc2)S(=O)(=O)c2ccc(Cl)cc2)CC1	1.4	-4.0	1.8	-13.7
CNc1nc2c(c(=O)n1C)CN(S(=O)(=O)c1ccc(C(C)(C)C)cc1)CC2	-11.0	-13.7	-6.3	-16.6
CSCCC(NS(=O)(=O)c1ccc(NC(C)=O)cc1)c1nnc2ccccn12 (centres undefined)	-10.7	-6.2	-39.0	-34.0
Cc1cc2cc(CNC(=O)Cc3cccc4ccccc34)ccc2[nH]1	-8.1	-6.7	-40.6	39.5*
CN(Cc1ccccc1)C(=O)CN(C)C(c1ccccc1)c1ccccc1	9.5	23.2	17.0	10.0
O=C(Cn1c(=O)n(Cc2ccc(F)cc2)c(=O)c2ncccc21)Nc1ccccc1	16.2	5.3	64.9*	24.4
CC(C)c1nc2sc3c(NCc4ccco4)ncnc3c2c2c1CCC2	63.3*	-16.9	-66.9	-10.5
Cc1ccc(NC2=NC(c3ccco3)n3c(nc(C)cc3=O)N2)c(C)c1 (centres undefined)	21.7	7.9	62.0*	40.2*
O=C(Cc1nnc(-c2cnccn2)o1)Nc1ccc(Cl)cc1	22.6	18.1	37.6*	9.8
O=C(CNc1ccc(F)c(Cl)c1)Nc1ccc2c(c1)OCCO2	63.5*	6.5	11.6	16.9
N#C/C(=C/c1ccc(OC(=O)c2cccnc2)cc1)c1nnc2n1CCCCC2	3.7	12.2	9.3	4.6
Cc1c(C(=O)N2CCCC2)cnn1-c1ccc(-c2nc(C3CC3)no2)cn1	2.0	7.1	-1.4	2.0
C[C@@H]1OC(O[C@@H]2C[C@H](c3ccc4c(c3O)C(=O)C3=C(C4=O)[C@@]4(OC5CC[C@H](O)[C@H](C)O5)C(=O)C[C@](C)(O)C[C@@]4(O)C=C3)O[C@H](C)C2O)CC[C@@H]1O[C@H]1C[C@@H](O)[C@H](O)[C@@H](C)O1 (some centres undefined)	-199.9	-85.3	-389.2	-45.0
Cc1ccccc1-c1noc2ncnc(NCCN3CCC(C)CC3)c12	9.3	4.6	-1.7	0.1
COc1ccc(CCNC(=O)c2oc(=O)c3ccccc3c2-c2ccc(C)cc2)cc1OC	-0.7	-3.1	3.3	-0.6
SMILES	USP28 inh	OTUD3 block	USP30 inh	USP17 block
CC(=O)N1CCOc2cc(S(=O)(=O)N3CCCC3c3cc(C(C)C)on3)ccc21 (centres undefined)	40.4*	5.7	13.9	0.3
CCCCN(CC)c1ncnc2c1sc1nc(-c3ccccc3)c3c(c12)CC(C)(C)OC3	-1.8	-6.8	-3.0	-38.3
Cc1cc2nc(N3CCCCC3C)c3ccccc3n2n1 (centres undefined)	-5.0	-2.5	-8.1	-28.8
COc1ccc(NC(=O)CNC(=O)c2ccc3nc(-n4cccc4)sc3c2)cc1	16.5	32.3*	-44.8	30.9*
COc1ccc(C2CC(c3ccc(Cl)cc3)N(C(=O)C(C)(C)C)c3ncnn32)cc1 (centres undefined)	-3.5	0.0	2.9	9.6
Cc1ccc(C(=O)C2CC(=O)Nc3c2c(C)nn3-c2ccc(C)c(C)c2)s1 (centres undefined)	12.4	-1.3	50.1*	70.5*
O=C(C1CCCC1)N1CC(c2ccnc(Nc3cc(C(F)(F)F)ccn3)n2)C1	4.2	11.8	20.3	-5.3
CCCOc1ccc(CNC(=O)C2CCN(c3ccncc3)CC2)cc1	34.7*	-4.6	-6.0	-5.6
O=C1NC2(CCN(C(=O)c3ccc(F)cc3)CC2)N=C1c1ccc(Cl)cc1	1.9	12.6	12.2	3.4
CCCc1ncc(CN2CCC3(CC2)CN(S(C)(=O)=O)Cc2ccccc2O3)cn1	-14.4	-13.0	-1.2	-0.6

Bioassay records as filed in PubChem BioAssay.
